# “And” between values parts separate entries of the source, which are not always exact repeats. Equal values may be shown once. Compounds without any hit were thinned out: in the full panel of roughly 83,000, 20% have a hit.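 Compound tested at a single concentration for 48 hours in 96-well plates; a percent growth value below 10 was scored as active.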 The source made the active and inactive calls.
# System: OVCAR-5 ovarian
# Assay: NCI-60 one-dose screen, 48 h (100 = growth as untreated, 0 = no growth, -100 = all killed)
# Settings: 10 µM unless noted
row,SMILES,growth
1,CNC(=O)c1cc(Oc2ccc3nc(NC(=O)Nc4ccc(C(F)(F)F)cc4)sc3c2)ccn1,93.9% (inactive)
2,CC1=C2[C@@H](CC1)[C@]1(C)O[C@@](C3CC3)(C[C@H]1OC(=O)CO)[C@H]2OC(=O)/C=C/c1ccccc1,96% (inactive)
3,O=C(c1ccc(Nc2nccc(NCCCNc3ccnc4cc(Cl)ccc34)n2)cc1)N1CCCCC1,71.2% (inactive)
4,CCN(CC)CC#CCOC(=O)[C@]1(C)CCC[C@]2(C)c3ccc(C(C)C)cc3CC[C@@H]12,93.5% (inactive)
5,Nc1nc2ccccc2c2c(=O)c3ccc(Cl)cc3sc12,101% (inactive)
6,Nc1nc2c(s1)CCc1cn(S(=O)(=O)c3ccccc3)cc1-2,102% (inactive) and 104% (inactive)
7,COc1cccc(NC(=O)c2sc3nc(C)c(C(O)c4ccccc4)cc3c2N)c1 (stereo unspecified),47.5% (inactive)
8,CC12OC(CC(O)C1O)n1c3ccccc3c3c4c(c5c6ccccc6n2c5c31)C(=O)N(CCN1CCOCC1)C4=O (stereo unspecified),24.7% (inactive)
9,Cc1c(O)c(O)cc2c3c(oc12)CC(c1ccc2c(c1)OCO2)CC3=O (stereo unspecified),113% (inactive)
10,N#CC1=C(N)Oc2c(sc3c(Br)cccc23)C1c1ccccn1 (stereo unspecified),72% (inactive)
11,COc1cc2nc3cc([N+](=O)[O-])ccc3c(NCCNCC(C)(C)O)c2cc1OC,8.33% (active)
12,CCOc1ccccc1NC(=O)c1cc2ccccc2cc1O,114% (inactive)

# System: OVCAR-4 ovarian
# Assay: as above
# Settings: 10 µM unless noted
row,SMILES,growth
1,CN1CCN(CCCN2c3ccccc3Sc3ccc(Cl)cc32)CC1,68.4% (inactive) and 81.1% (inactive)
2,O=C(c1cccc(Br)c1)N1CCN(c2ccnc3cc(Cl)ccc23)CC1,54.9% (inactive)
3,N#CSc1c[nH]c2ccc(/C=C/C(=O)/C=C(/C=C/c3ccc4[nH]cc(SC#N)c4c3)OB(F)F)cc12,1% (active)
4,COc1cc(Nc2nc3ccccc3cc2C(=O)Nc2ccc(F)c(F)c2)cc(OC)c1OC,23% (inactive)
5,CCOC(=O)CC1CSC(c2cccc(Cl)c2)=N1 (stereo unspecified),111% (inactive)
6,CC/C=C\C/C=C\C[C@H](O)C/C=C1/C(=O)C=C[C@@H]1C/C=C\CCCC(=O)OC,28.2% (inactive)
7,CCCCCCNC(=O)Oc1ccc(/C(=C(/CC)Cc2ccccc2)c2ccc(OCCCN(C)C)cc2)cc1,81.7% (inactive)
8,NC(N)=NC(N)=NCCCc1ccco1,104% (inactive)
9,O=C(N=Nc1c(O)[nH]c2ccccc12)Nc1ccccc1Cl,71% (inactive)
10,O=C(N/N=C/c1ccc(O)cc1O)c1cccc(Nc2ccnc(C(F)(F)F)c2)c1,39.9% (inactive)
11,O=C(Nc1ccc2ccccc2c1)c1cc2ccccc2cc1O,82.9% (inactive)
12,Cc1ccc(-c2nc3nc(-c4ccccc4)nc(N4CCN(S(=O)(=O)c5ccccc5)CC4)c3o2)cc1,99.6% (inactive)
13,Cn1cc(C2=C(c3cccc4ccccc34)C(=O)NC2=O)c2cc(Br)ccc21,124% (inactive)
14,CC[C@@H]1NC(=O)[C@H]([C@H](O)[C@H](C)C/C=C/c2ccc(CN3C(=O)C(C)=C(C)C3=O)cc2)N(C)C(=O)[C@H](C(C)C)N(C)C(=O)[C@H](CC(C)C)N(C)C(=O)[C@H](CC(C)C)N(C)C(=O)[C@@H](C)NC(=O)[C@H](C)NC(=O)[C@H](CC(C)C)N(C)C(=O)[C@H](C(C)C)NC(=O)[C@H](CC(C)C)N(C)C(=O)CN(C)C1=O,74.4% (inactive)
15,O=C1/C(=C/c2ccc(F)c(F)c2)CN(C(=O)C(Cl)Cl)C/C1=C\c1ccc(F)c(F)c1,-67.1% (active)
16,O=C1C(c2c[nH]c3ccccc23)=C(c2coc3cc(Br)ccc23)C(=O)N1O,115% (inactive)
17,CC1=CC(C)(C)NC(=S)N1c1ccc(Cl)cc1,103% (inactive)
18,O=C1/C(=C/c2ccccc2)CN(C(=O)C(Cl)Cl)C/C1=C\c1ccccc1,29.7% (inactive)
19,CC(=O)N1N=C(c2ccc(Nc3nc(Nc4ccc(F)cc4)nc(Nc4ccc(Cl)cc4)n3)cc2)CC1c1ccc(N(C)C)cc1 (stereo unspecified),47.8% (inactive)
20,CCCN1C(=O)/C(=c2\sc3n(c2=O)NC2C(N=3)N(CC)C(=O)N2CC)c2ccccc21 (stereo unspecified),63% (inactive)

row,SMILES,growth
1,CONC1=Nc2cc(NC(N)=NCc3ccccc3)c(N(C)C3CCCCC3)cc2OC1,73.8% (inactive)
2,Cc1c(CC(=O)OCCO)cc(-c2ccc(Cl)cc2)n1-c1ccccc1,68.9% (inactive)
3,COc1cc(/C=C2\CCC/C(=C\c3cc(CN4CCCC4)c(O)c(OC)c3)C2=O)cc(CN2CCCC2)c1O,47.1% (inactive)
4,Fc1ccccc1-c1cnn2cc(-c3ccccc3)cnc12,98.5% (inactive)
5,CC(C)(C)c1cc(NC(=O)Nc2ccc(-c3cn4c(n3)sc3cc(OCCN5CCOCC5)ccc34)cc2)no1,59.3% (inactive) and 3.54% (active)
6,COc1ccc(/C=N/NC(=O)CN2CCN(c3cc4c(cc3F)c(=O)c(C(=O)O)cn4C3CC3)CC2)cc1O,108% (inactive)
7,NNCCc1ccccc1,101% (inactive) and 96.9% (inactive)
8,CNC(=O)c1cc(Oc2ccc3nc(NC(=O)Nc4ccc(C(F)(F)F)cc4)sc3c2)ccn1,37.7% (inactive)
9,CC1=C2[C@@H](CC1)[C@]1(C)O[C@@](C3CC3)(C[C@H]1OC(=O)CO)[C@H]2OC(=O)/C=C/c1ccccc1,110% (inactive)
10,O=C(c1ccc(Nc2nccc(NCCCNc3ccnc4cc(Cl)ccc34)n2)cc1)N1CCCCC1,48.4% (inactive)
11,CCN(CC)CC#CCOC(=O)[C@]1(C)CCC[C@]2(C)c3ccc(C(C)C)cc3CC[C@@H]12,71.3% (inactive)
12,Nc1nc2ccccc2c2c(=O)c3ccc(Cl)cc3sc12,92.1% (inactive)
13,Nc1nc2c(s1)CCc1cn(S(=O)(=O)c3ccccc3)cc1-2,87.5% (inactive)
14,COc1cccc(NC(=O)c2sc3nc(C)c(C(O)c4ccccc4)cc3c2N)c1 (stereo unspecified),70.3% (inactive)
15,CC12OC(CC(O)C1O)n1c3ccccc3c3c4c(c5c6ccccc6n2c5c31)C(=O)N(CCN1CCOCC1)C4=O (stereo unspecified),22.9% (inactive)
16,Cc1c(O)c(O)cc2c3c(oc12)CC(c1ccc2c(c1)OCO2)CC3=O (stereo unspecified),89.4% (inactive)
17,N#CC1=C(N)Oc2c(sc3c(Br)cccc23)C1c1ccccn1 (stereo unspecified),88.6% (inactive)
18,COc1cc2nc3cc([N+](=O)[O-])ccc3c(NCCNCC(C)(C)O)c2cc1OC,-31.8% (active)
19,CCOc1ccccc1NC(=O)c1cc2ccccc2cc1O,61% (inactive)

# — PubChem BioAssay (NCI)
